The list is not random: actives were taken first. Their share in the collection is about 13%.
HCMV antiviral – human cytomegalovirus inhibition. HFF cells, HCMV-luciferase reporter, 72 h; stronger effect = lower value. activity change, negative = inhibition, % at 57.5 µM. 410,000 tested, 4.5% active; in the data active means activity change below about -60%; inconclusive means no clear call, values can overlap the other calls; inactive means above about -39%
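Human foreskin fibroblasts infected with luciferase-reporter HCMV at MOI 1 PFU/cell, compounds at two doses. Luciferase measured 72 h post infection; normalized to buffer-only basal and Salinomycin (10uM) controls.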
Pf growth 96h – P. falciparum growth inhibition at 96 hour, primary screen for plastid delayed-death inhibitors. 320,000 tested, 6.9% active. Potency, µM (series often up to 28.7 µM), for inactives: at the top dose activity change, negative = inhibition, usual class: inhibitors. P. falciparum luciferase reporter growth, 96 h. AID 504834; further: potency means the concentration at half of the fitted maximal effect
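Parasite growth measured via integrated firefly luciferase reporter in P. falciparum. Infected erythrocytes at 2% hematocrit, 0.05% parasitemia final were treated 96 hours at 37 C under 5% CO2, and luminescence was read.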
HCV inh – blocks hepatitis C virus; Huh7.5.1 HCVcc-Cre infection, luciferase reporter, 44 h; Potency, µM (doses to about 41.8 µM), without a hit: top-dose activity change, negative = inhibition, actives largely listed as inhibitors; 340,000 tested, 3.4% active; further: potency means the concentration at half of the fitted maximal effect
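Cells (1,000/well) were plated 4 h before compound, then infected with HCVcc-Cre virus (~0.5 moi). After 44 h further culture, infection was read as luciferase luminescence following a 15 min substrate incubation at room temperature.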
Pf growth 48h – P. falciparum growth inhibition at 48 hours (one generation). P. falciparum luciferase growth in erythrocytes, 48 h. Potency, µM (top dose mostly 28.7 µM), inactives show top-dose activity change, negative = inhibition, hits mostly inhibitors. 310,000 tested, 5.9% active. AID 504832; further: potency means the concentration at half of the fitted maximal effect
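In quantitative HTS format, infected erythrocytes bearing luciferase-reporter parasites were treated for a single generation at 37 C. Luminescence after adding detection reagent served as the growth measure.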
* marks the source's active call; other numbers are inactive results; ? = inconclusive; · = not tested or not shown. Unless noted, the call rests on the fitted dose curve; in most records, active means well fitted inhibition curve with a large enough effect; inconclusive means small, poorly fitted or top-dose-only effect, or another doubt; inactive means no such curve, though single readings can be large or run the other way. On the % scale 0 is the no-effect control and ±100 the full control effect.

SMILES	HCMV antiviral	Pf growth 96h	HCV inh	Pf growth 48h
Cc1ccc(N2CC(C(=O)Nc3cccc(F)c3)CC2=O)cc1 (configuration not stated)	25	2.3µM*	-6%	-6%
CCc1ccc(-c2cc(-c3n[nH]c(=S)n3CC)c3ccccc3n2)cc1	·	2.9µM*	-3%	?
C#Cc1cccc(-n2nnc(C(=O)OC)c2-c2ccccc2)c1	-102*	-8%	3%	·
Cc1ccc(-c2noc(CN(C(=O)COc3cc(C)cc(C)c3C)C(C)C)n2)cc1	-16	·	·	·
CCOC(=O)CCC(=O)O[C@H]1[C@H](O[C@@H]2[C@@H](C)[C@H](O[C@H]3C[C@@](C)(OC)[C@@H](O)[C@H](C)O3)[C@@H](C)C(=O)O[C@H](CC)[C@@](C)(O)[C@H](O)[C@@H](C)C(=O)[C@H](C)C[C@@]2(C)O)O[C@H](C)C[C@@H]1N(C)C	11	5.2µM*	?	-13%
COc1ccc(/C(O)=C/c2nc3ccc(C(=O)NCCc4cccc(C)c4)cc3[nH]c2=O)cc1OC	31	?	?	4.7µM*
Cc1ccc(CNC(=O)c2cc3c(=O)n4ccccc4nc3n(Cc3ccco3)c2=N)cc1	-26	·	?	?
CN1C(=O)c2ccccc2Sc2ccc(NC(=O)NCc3cccc(Cl)c3)cc21	-33	·	·	·
Cc1ccc(NC(=O)/C=C/c2ccc([N+](=O)[O-])s2)c(C)c1	-101*	3.3µM*	?	10µM*
CC(=O)Nc1ccc(S(=O)(=O)N2CCOCC2)cc1	-7	2.9µM*	15%	0%
COc1ccc(N/C=C(\C#N)c2ccc(OCCCF)cc2)cc1	-91*	·	?	11%
O=C(Nc1nc(-c2cc(F)ccc2F)cs1)c1ccccn1	-37	?	?	8%
CC1=C(C(=O)N(C(C)C)C(C)C)CC(CC(=O)NC(c2ccccc2)c2ccccc2)C(=O)N1CCC1=CCCCC1 (configuration not stated)	-110*	·	·	·
CCOC(=O)CNC(=O)CSc1nc2cccnc2n1C1CCCCC1	41	9.3µM*	-7%	-14%
CCCCn1c(N)c(N(CC(C)C)C(=O)C2CCN(S(=O)(=O)c3ccc(Cl)cc3)CC2)c(=O)[nH]c1=O	-32	9.3µM*	12%	9.3µM*
O=C(NCc1ccccc1)C1=C[C@H](C2CCCCC2)C[C@H](OCc2ccc(CO)cc2)O1	-84*	?	14%	?
COCCCNCCOCCOc1ccc(C)cc1Br	7	?	?	-9%
COc1ccc(Cn2c(C3CC3)nc3ccc(NC(=O)c4ccco4)cc3c2=O)cc1	108	2.1µM*	?	2.9µM*
CCCCCNC(=O)c1ccc2c(=O)n(CC3CCCO3)c(=O)[nH]c2c1 (configuration not stated)	-2	9%	?	1.3µM*
Cc1ccc2ccc(C(Nc3ccccc3)c3ccc(F)cc3)c(O)c2n1 (configuration not stated)	-61*	·	·	·
CCOC(=O)c1c(Nc2ccc(OCC)cc2)nnc(-c2ccccc2)c1-c1ccccc1	-34	·	·	·
Cc1ccc(CS(=O)(=O)c2ncc(Cl)c(C(=O)Nc3nc4ccc(C)cc4s3)n2)cc1	-107*	·	·	·
Cc1ccc(CSc2nc3ccccc3cc2C=O)cc1	-97*	?	?	0%
CCC(C)C(=O)O[C@@H]1[C@H](OC(C)=O)c2c(ccc3ccc(=O)oc23)OC1(C)C (some centres not stated)	-33	·	·	·
Cc1ccc(NC(=O)C2COc3ccccc3O2)cc1S(=O)(=O)N1CCCCC1 (configuration not stated)	?	?	11µM*	9.3µM*
SMILES	HCMV antiviral	Pf growth 96h	HCV inh	Pf growth 48h
O=C(Nc1cccc(Cl)c1)c1cnc2sc(N3CCCC3)nn2c1=O	-15	·	·	·
COc1cc(C(=O)OCc2cc(=O)n3nc(C(C)C)sc3n2)cc(OC)c1OC	8	·	·	·
O=C(Nc1cccc(C(F)(F)F)c1)c1c(O)c2ccccc2[nH]c1=O	·	15µM*	5%	28%
CC(=O)c1c(N2CCOCC2)[nH]c(-c2ccccc2)nc1=S	56	?	1%	-1%
O=C(CC[C@H]1O[C@@H](n2ccc(=O)[nH]c2=O)[C@H](O)[C@@H]1O)N1CCN(Cc2cccc3ccccc23)CC1	3	·	·	·
O=C(Nc1ccc(Br)cc1)C1CCCN(S(=O)(=O)c2ccc(Br)s2)C1 (configuration not stated)	-30	·	·	·
CN1CCN(CC/C=C2/c3ccccc3Sc3ccc(S(=O)(=O)N(C)C)cc32)CC1	-19	·	?	·
COC(=O)c1sccc1NC(=O)c1c(-c2ccccc2)noc1C	6	3%	-28%	23%
Cc1ccc(OCC(=O)N(c2ccc(C)cc2)S(=O)(=O)c2ccc(Cl)cc2)cc1	-7	·	·	·
Cc1cc(C)nc(N/N=C2/CCSc3ccc(F)cc32)n1	-10	10µM*	-15%	?
COc1cc2nc(SCC(=O)Nc3cccc(C)c3)n3nc(-c4ccccc4)nc3c2cc1OC	-26	·	·	·
NC(=O)C1CCN(c2nc(-c3ccccc3Br)cs2)CC1	-74*	?	·	?
COc1ccc(-c2c(C#N)c(SCC(=O)Nc3ccccc3C)nc(C)c2C(=O)Nc2ccccc2)cc1OC	40	·	·	·
COc1ccc(OC)c(CNc2ccc3c(c2)CCC3)c1	5	10µM*	2%	?
Cc1ccc(C(C(=O)NC2CCCCC2)N(CC2CCCO2)C(=O)CCCC(=O)Nc2ccccn2)cc1 (configuration not stated)	-71*	?	-13%	?
CCn1c(=O)c2cc(C(=O)Nc3cc(C)on3)sc2c2ccccc21	-2	?	-12%	·
COc1cccc(C(=O)N2CCN(C(=O)C3CC3)CC2)c1	11	12µM*	8%	10%
CC1(C)CC(=O)C=C(NC2CCCCCCC2)C1	-23	3.7µM*	19%	?
CCCN1C(=O)S/C(=C/c2ccc(N3CCOCC3)o2)C1=O	-79*	41%	?	47%
CSc1cccc(Nc2cc(C(=O)NCCc3ccc(Cl)cc3)c3ccccc3n2)c1	-102*	·	·	·
Cc1ccc(C)c(CN2C(=O)c3ccccc3S(=O)c3ccc(C(=O)N4CCN(c5cccc(Cl)c5)CC4)cc32)c1 (configuration not stated)	-32	·	·	·
CC1CCN(Cc2c(C(=O)N/N=C/c3ccc(C(C)(C)C)cc3)nnn2-c2nonc2N)CC1	-2	?	-15%	?
CC(C)OC(=O)CSc1nnc(-c2cnccn2)n1-c1ccc(Cl)cc1	-23	15µM*	11%	?
Cc1ccc(N2CC(NC(=O)Cc3cccs3)CC2=O)cc1C (configuration not stated)	46	·	·	·
CNS(=O)(=O)c1cccc(C(=O)OCCCOC(=O)c2cccc(S(=O)(=O)NC)c2)c1	-17	?	11µM*	8%
C=C(C)[C@@H]1CC=C(CN2CCC(N3CCC(C(=O)N4CCCC4)CC3)CC2)CC1	?	2%	?	7.4µM*
CC(=O)N1CCN(c2ccc(NC(=O)c3ccc(Br)o3)cc2Cl)CC1	-31	?	-19%	?
COc1ccccc1CCC(=O)Nc1ccc2c(c1)c(=O)n(C)n2Cc1ccc(F)cc1	12	·	·	·
CCN1CCN(c2ncnc3scc(-c4ccc(C)cc4)c23)CC1	-22	?	-9%	0%
